Bioassay records: PubChem, several laboratories
This is a sample that favours compounds with a hit; in the whole collection about 1.8% have one here.
ARNT TACC3 PPI: disruptors of human ARNT/TACC3 interaction; AlphaScreen His-ARNT PAS-B/GST-TACC3 binding, luminescence; TACC3 fragment carries E629A point mutation; inhibition, % at 9.99 µM; 390,000 tested, 0.66% active; AID 623870;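 active means mean inhibition of replicates at least 50% and at least half of replicates each reaching 50%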
aDG glyco act: alpha-DG glycosylation activation | Pro5-aDG cells, alpha-DG glycosylation AlphaScreen (IIH6); 0% Pro5, 100% B10-LARGE cell signal | 360,000 tested, 0.22% active | activation, % at 10 µM | AID 624168;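 active means activation of at least 8% versus controls, or a plate z-score of at least 8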;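 further: Pro5 are CHO cells carrying HIG-tagged alpha-DG that lacks glycosylation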
AI-2 QS modul: Vibrio harveyi AI-2 quorum sensing modulation | Vibrio harveyi JMH597 AI-2 luminescence/OD600 ratio, 9 h; stronger effect = lower value; strain lacks LuxN and CqsS sensors; 0 = neutral-control median | activity change, % at 7.5 µM | 300,000 tested, 0.4% active | AID 2094; in the data active means activity change below about -75%, passing the limit was not always enough;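 further: luminescence divided by OD600 gain over 9 h not by final OD600 alone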
Bfl-1 A1 inh: inhibitors of the anti-apoptotic protein A1, read as caspase activation; caspase activation, % (test concentration not listed); 330,000 tested, 0.066% active; MEF A1-2A-BIM cells, Caspase-Glo 3/7 luminescence, 3 h; percent of clofoctol response, vehicle zero; AID 2462;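 active means over half of replicate activation scores above 10%, or exactly half above 10 with the replicate mean above 10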
SUMO Mot1 rescue: inhibitors of SUMOylation pathway: yeast Mot1-301 growth rescue. S. cerevisiae Mot1-301 growth rescue, ATP luminescence, 38.5C; percent above DMSO median, 100 means doubled. growth rescue, % at 18.8 µM. 320,000 tested, 1% active. AID 2716;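 active means every valid replicate shows activation above 250% relative to neutral control wells; inactive means the rest, any valid replicate at or below 250%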
Yeast Mot1 SUMO: SUMO pathway inhibitors in yeast Mot1-301 growth. shares compounds with SUMO Mot1 rescue. S. cerevisiae Mot1-301 galactose growth, ATP luminescence, 24 h; -100 = growth of slx-deleted rescue strain. growth activity, percent, % at 42 µM. 2,300 tested, under 10 active. AID 493004;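 active means Signal drops as the depositor expects, and the fitted half-maximal dose is no more than ten times the top valid tested dose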;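 further: more negative values mean stronger growth rescue toward the control strain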
A number is an active result; n = inactive; x = not tested or not shown; + = active, no number.

SMILES	ARNT TACC3 PPI	aDG glyco act	AI-2 QS modul	Bfl-1 A1 inh	SUMO Mot1 rescue	Yeast Mot1 SUMO
COc1cccc(/C=N/Nc2nc3ccccc3[nH]2)c1OC	n	n	n	n	n	x
CCC(=O)N1CCc2cc(S(=O)(=O)CCC(=O)Nc3cccc(C)n3)ccc21	n	n	n	n	+	n
Cn1cc(Br)c(C(=O)Nc2nccs2)n1	n	n	n	n	626	n
C(=N\Nc1nc2ccccc2s1)/c1ccccn1	x	x	n	n	n	x
Oc1ccc(Cl)c2cccnc12	n	n	x	x	x	x
COC(=O)c1cc(Cl)c(NC(=O)C(C)C)cc1OC	x	n	n	n	660.6	n
C1=CC2c3ccccc3NC(c3ccncc3)C2C1 (stereo not given)	n	n	n	n	n	x
Cc1ccccc1-c1nnc(CN2CCC(C)CC2)o1	n	n	n	n	403.0	n
CN(CCOc1ccc(Cl)cc1)CC(=O)Nc1ccc(OC(F)F)cc1	n	n	n	n	403	n
CCOC(=O)N1CCN(c2nnnn2-c2ccccc2)CC1	n	n	n	n	366	n
COCc1cn(CC[C@@H]2CC[C@@H](NC(=O)c3ccc(F)cc3)[C@H](CO)O2)nn1	n	x	x	x	x	x
O=C(O)CCSc1ccc([N+](=O)[O-])cc1[N+](=O)[O-]	n	n	n	n	363	n
Cc1ccc(OCc2nc(-c3ccccn3)n[nH]2)cc1	x	n	n	n	n	x
CSc1nnc2c3cc(C)ccc3n(Cc3ccccc3)c2n1	x	n	n	n	910	n
O=C(OCCCCOC(=O)c1ccccc1)c1ccccc1	n	n	n	n	528.8	n
CCOC(=O)C1=C(C)Nc2ccccc2S1	n	n	x	n	n	x
COC(=O)c1ccc(SCC(=O)N2CCC(C)CC2)c([N+](=O)[O-])c1	n	n	n	n	836	n
Nc1cc(Cl)ccc1N1CCOCC1	n	n	n	n	464.6	n
C#CCOCCOCCOCCNc1nc(N2CCN(C(=O)C([C@@H](C)O)n3cc([C@@H](N)CCCCN)nn3)CC2)nc(N2CCN(C(=O)[C@H](CO)n3cc([C@@H](N)C(C)C)nn3)CC2)n1 (stereo not given in full)	n	n	x	n	n	x
CN1c2ccccc2-c2nc3ccccc3n2C1c1ccncc1 (stereo not given)	x	n	n	n	634.7	n
Cc1ccc(C(=O)/C=C/c2ccc(-c3ccccc3[N+](=O)[O-])o2)cc1	x	n	n	n	490.6	n
C[C@@H]1CN([C@@H](C)CO)C(=O)Cc2cc(NC(=O)CCC(F)(F)F)ccc2O[C@H]1CN(C)Cc1ccc(-c2ccccc2)cc1	n	x	x	x	x	x
CCOC(=O)c1cccc(NC(=O)C2CCCN(S(=O)(=O)c3c(C)n[nH]c3C)C2)c1 (stereo not given)	x	n	n	n	458	n
CC1CCN(CCNC(=O)C2CCCN(S(=O)(=O)c3cccc4nsnc34)C2)CC1 (stereo not given)	n	n	x	n	454	n
N#C[C@@H]1[C@H](c2ccccc2)[C@@H](CO)N1S(=O)(=O)c1cccc(F)c1	n	x	x	x	x	x
SMILES	ARNT TACC3 PPI	aDG glyco act	AI-2 QS modul	Bfl-1 A1 inh	SUMO Mot1 rescue	Yeast Mot1 SUMO
COc1ccc(Cl)cc1NC(=O)NCC1CCN(Cc2cc(C)ccc2C)CC1	n	n	n	n	n	x
COc1ccccc1CNS(=O)(=O)c1c(C)nc2sccn2c1=O	n	n	n	n	n	x
Cc1c(C(=O)NC(C)c2ccc(-n3ccnc3)cc2)cccc1[N+](=O)[O-] (stereo not given)	n	n	n	n	407	n
O=C(c1ccc(-c2ccccc2)cc1)C1CCCN(Cc2ccncc2)C1 (stereo not given)	n	n	n	n	365	n
CSc1ccccc1OCc1cc(C(=O)NC(C)c2cnn(C)c2)no1 (stereo not given)	n	n	n	n	n	x
N[C@H]1CC[C@H](CCn2cc(-c3cccc(F)c3)nn2)O[C@@H]1CO	n	x	x	x	x	x
COc1ccc(CCNC(=O)c2cc3c(=O)n4ccccc4nc3n(C3CCCCC3)c2=N)cc1OC	n	n	n	n	n	x
